PubChem BioAssay (NCI)
The panel holds about 83,000 compounds, 20% with a hit somewhere; the sample as a whole holds those more often.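 How to read the values: 0–100, growth inhibition (40 = 60% inhibited); 0, no net growth; -100 to 0, cell death (-40 = 40% of starting cells died; -100 = all dead).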 Unmarked numbers belong to inactive results. Activity calls are given as the source filed them. How the source made its calls: active means growth percent below 10; inactive means the rest.

tested on: MDA-MB-468 breast; assay: NCI-60 one-dose screen, 48 h (100 = growth as untreated, 0 = no growth, -100 = all killed); settings: 10 µM unless noted

| SMILES | growth |
| --- | --- |
| O=C1C=CC2(NN=C(c3ccccc3)N2c2ccc(Cl)cc2)c2cccc(O)c21 (centres undefined) | 47.6% |
| O=C1Nc2cc(-c3ccc(NC(=O)c4ccccc4)cc3)ccc2/C1=C/c1ccc[nH]1 | 2.14% (active) |
| C=CCOc1ccc2c(c1)CC=C1[C@@H]2CC[C@]2(C)C(=O)/C(=N/O)C[C@@H]12 | 55.7% |
| CCOC(=O)CNC(=O)Sc1ccc(C(C)(C)C)cc1 | 111% |
| O=C(/C=C/C12c3ccccc3C(c3ccccc31)C1C(=O)N(c3ccccc3)C(=O)C12)c1ccccc1 (centres undefined) | 1.31% (active) |
| CCC(c1cccc(Br)c1)C(C(=O)O)c1ccc(OC)cc1 (centres undefined) | 102% |
| COc1cccc(-n2cc(-c3nc(Nc4cc(C)[nH]n4)c4ccccc4n3)nn2)c1 | 48.1% |
| COc1ccc(C2C(C#N)=C(/N=C/c3ccc(Cl)cc3)Oc3c2sc2c(C)cccc32)cc1 (centres undefined) | 21.4% |
| COc1ccc(C(O)(CCC(C)C)C(CN2CCOCC2)c2ccc(Cl)cc2)cc1 (centres undefined) | 80.6% |
| c1ccc(C2CCCCC2)c(OCCCCCN2CCNCC2)c1 | -36.2% (active) |
| COc1ccc(-c2nc3cc(C(=O)NC4CCCCC4)ccc3n2C2CCCCC2)cc1 | 109% |
| CC(=O)OCC(=O)[C@@]1(O)[C@H](C)C[C@H]2[C@@H]3C=C(C)C4=Cc5c(cnn5-c5ccc(F)cc5)C[C@]4(C)[C@H]3[C@@H](O)C[C@@]21C | -22.6% (active) |
| CCOC(=O)C(=O)Nc1ccc2c(ccn2C(=O)c2cccc(F)c2)c1 | 89.5% |
| CCCCCCCCCCCC(=O)NCCCN(C)C | 111% |
| O=C(c1ccccc1)N(C(=S)NCCc1ccc(Cl)cc1)c1ccccc1 | 30.3% |
| CCCCCCCCCCCCSC1=C(Cl)C(=O)C(OC)=C(OC)C1=O | 20.9% |
| C=C1C(=O)O[C@H]2[C@H]1CC/C(COC(=O)N[C@H]1C[C@H](O[C@H]3C[C@](O)(C(=O)CO)Cc4c(O)c5c(c(O)c43)C(=O)c3c(OC)cccc3C5=O)O[C@@H](C)[C@H]1O)=C\CC[C@@]1(C)O[C@@H]21 | -55.9% (active) |

| SMILES | growth |
| --- | --- |
| O=C(/C=C/C12c3ccccc3C(c3ccccc31)C1C(=O)NC(=O)C12)c1ccncc1 (centres undefined) | 6.35% (active) |
| CC(=O)[C@@]1(O)CC[C@H]2[C@@H]3CC[C@@H]4CC(=O)CC[C@]4(C)[C@H]3[C@@H](O)C[C@@]21C | 94.6% |
| O=C(NNc1nc2cc(F)ccc2n2cccc12)c1ccncn1 | -15.2% (active) |
| O=C(NCCN1CCC(O)CC1)c1cc2c(o1)C(=O)c1ccccc1C2=O | -85.8% (active) |
| O=C(Nc1nc(-c2ccccc2)nc2c1sc(=S)n2-c1ccccc1)C(F)(F)F | 105% |
| N#Cc1nnn(-c2ccc(S(N)(=O)=O)cc2)c1NCC(=O)c1ccccc1 | 96.7% |
| O=C(Cc1ccccc1Nc1c(Cl)cccc1Cl)NN1C(=O)/C(=C/c2ccc(Br)cc2)SC1=S | 97% |
| Cc1cc(N)ccc1-c1ccc(N)cc1C | 97.5% |
| Nc1ccc2cc(S(=O)(=O)O)cc(O)c2c1N=Nc1ccc(F)cc1 | 118% |
| CCC(C)C1NC(=O)C(CC(C)C)NC(=O)C(C)NC(=O)C(C(C)C)NC(=O)C(CCCCN)NC(=O)C(CC(C)C)NC(=O)C(C(C)C)NC(=O)[C@H](C)NC(=O)C(C(C)CC)NC(=O)C(CCCN=C(N)N)NC(=O)C(CCCCN)NC(=O)C(CCCN=C(N)N)NC(=O)C(CCCCN)NC(=O)C([C@H](C)CC)NC(=O)C(CCCCN)NC1=O (some centres undefined) | -4.06% (active) |
| N#C/C(=C\c1cccc2cnccc12)N1N=NC2C=CC=CC21 (centres undefined) | 32.9% |
| COCCCNc1nc(NC(=O)c2cc(OC)cc(OC)c2)cc(-c2cccnc2)n1 | 94.8% |
| COc1ccc(NC(=O)CSc2nc3ccccc3c(=O)n2CCc2ccccc2)cc1 | 87.7% |
| COc1cc(/C=C(\C#N)C(=O)c2ccccc2)ccc1OCc1ccccc1 | 96.4% |
| Oc1ccc(-c2nc3ccc(/C(=N\N=C\c4ccc(Cl)cc4)c4ccccc4)cc3[nH]2)cc1 | 79.5% |
| Cc1cc(N2CCOCC2)nc(N(CCNc2ccnc3cc(Cl)ccc23)Cc2cccs2)n1 | -15.2% (active) |
| COc1ccc(-c2cc(-c3ccccc3)nc(SCCCC(=O)NO)n2)cc1 | -50.5% (active) |
